Results: PubChem BioAssay
The source made the active and inactive calls.

What was measured:
Albumin (Bos taurus) = Albumin (Bos taurus) (UniProt P02769); assay: compounds binding labelled BSA control protein – biochemical, small-molecule microarray, Alexa647 label, 635/667 nm fluorescence, artefact control for SMM control protein annotation, profiling panel (AID 1118); conditions: BSA-A647 binding, fluorescence 635 nm, higher = more signal;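 also: score merges 667 nm emission intensity and signal-to-noise per printed compound spot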
[1] = probe aXIP binding to arrayed compounds – biochemical, NeuroSMM set, 635/667 nm fluorescence, primary screen (AID 1119); conditions: small-molecule microarray, higher = more signal, called active from +8 up or from −8 down;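 also: probe is the protein aXip251-270 applied at 1 µg/mL to compound-printed slides; binding of probe to printed compounds measured as 667 nm fluorescence plus signal to noise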
[2] = probe aNOTCH3 binding on compound microarray – biochemical, small-molecule microarray, 635/667 nm fluorescence, primary screen (AID 1120); conditions: higher = more signal;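 also: probe is a biotin-tagged antibody raised against NOTCH3 rather than NOTCH3 protein; score merges spot fluorescence near 667 nm with spot signal to noise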
[3] = probe aNOTCH2 binding on compound microarray – biochemical, small-molecule microarray, 635/667 nm fluorescence, primary screen (AID 1121); conditions: higher = more signal;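 also: score merges feature fluorescence read at 667 nm with its signal to noise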
[4] = target: Carbonic anhydrase 2 (Homo sapiens) (UniProt P00918); assay: compounds binding carbonic anhydrase 2 – biochemical, small-molecule microarray, Alexa647-labelled CAII, profiling panel (AID 1122); conditions: CAII-A647 binding fluorescence, higher = more signal
[5] = COS7 lysate on small-molecule microarray, probe aHis, 635 nm (AID 1123); conditions: COS7 cell lysate, fluorescence, higher = more signal;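 also: z-score combines 667nm fluorescence intensity with signal-to-noise per printed compound spot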
[6] = probe aLAP1 signal on lysate-treated microarray – cell lysate, small-molecule microarray, COS7 lysate, primary screen (AID 1124); conditions: probe aLAP1, fluorescence, higher = more signal;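 also: lysate comes from COS7 cells expressing LAP1 and is applied at 0.3 µg/mL; score merges spot fluorescence near 667 nm with signal-to-noise over triplicate slides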
Sam68 (KHDRBS1) = assay: compounds binding KHDRBS1 protein – biochemical, small-molecule microarray, 635 nm fluorescence, primary screen (AID 1125); conditions: higher = more signal;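 also: score merges 667 nm channel intensity with signal to noise over triplicate slides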
[7] = test system: Chordin-like protein 2 (CHRDL2); assay: compounds binding chordin-like 2 – biochemical, small-molecule microarray, 635 nm fluorescence, primary screen (AID 1126); conditions: fluorescence 635 nm, higher = more signal;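 also: printed compound slides probed with Chrdl2 protein at 4 µg/mL for 1 h at 4 C; score merges 667 nm emission intensity with signal to noise over three replicate slides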
[8] = target: Concanavalin-A (Canavalia ensiformis) (UniProt P02866); assay: compounds binding concanavalin A lectin – biochemical, small-molecule microarray, Alexa647 label, 635 nm, artefact control for SMM control protein annotation, primary screen (AID 1127); conditions: ConA-A647 binding fluorescence, higher = more signal;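 also: z combines 667 nm emission intensity with signal-to-noise across three replicate slides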
[9] = compounds binding Alexa647 anti-His antibody – biochemical, small-molecule microarray, 635 nm fluorescence, artefact control for SMM control protein annotation, primary screen (AID 1128); conditions: higher = more signal;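 also: score merges feature fluorescence with signal-to-noise for each printed compound spot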
[10] = test system: Human papillomavirus type 1a E7 protein (residues 1-88); assay: HPV1a E7 small-molecule binders, primary screen, biochemical, small-molecule microarray, residues 1-88, 635 nm (AID 1129); conditions: small-molecule microarray binding, fluorescence 635 nm; higher = more signal
[11] = target: Focal adhesion kinase 1 (Homo sapiens) (UniProt Q05397); assay: PTK2 protein binding on printed compound slides – biochemical, small-molecule microarray, 635/667 nm fluorescence, BSA, DTT, primary screen (AID 1130); conditions: 635 nm fluorescence, higher = more signal;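 also: composite of spot emission at 667 nm and signal to noise over triplicate slides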
[12] = test system: Fibrinogen (Alexa647-labelled); assay: Alexa647-fibrinogen binding to printed small molecules – biochemical, small-molecule microarray, 635/667 nm fluorescence, artefact control for SMM control-protein annotation, profiling panel (AID 1131); conditions: fibrinogen-A647 binding fluorescence, higher = more signal;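 also: z-score merges 667 nm fluorescence with per-spot signal-to-noise over triplicate slides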
[13] = target: Follistatin (Homo sapiens) (UniProt P19883); assay: FST protein binding to printed compounds – biochemical, small-molecule microarray, 635/667 nm fluorescence, primary screen (AID 1132); conditions: 635 nm fluorescence, higher = more signal
[14] = target: Fibroblast growth factor 2 (Homo sapiens) (UniProt P09038); assay: basic fibroblast growth factor binding to printed compounds – biochemical, small-molecule microarray, 635/667 nm fluorescence, primary screen (AID 1133); conditions: FGF2, fluorescence 635/667, higher = more signal
[15] = JC-1 mitochondrial potential readout, lung cancer cells – cell-based, A549, JC-1 fluorescence, basal, 24 h, 100 nL, profiling panel (AID 1138); conditions: higher = more signal;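 also: A549 lung adenocarcinoma cells under basal conditions with no added stimulus; test concentration not given here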
Lefty1 = Lefty1 protein binding to printed compounds – biochemical, small-molecule microarray, 635/667 nm fluorescence, primary screen (AID 1139); conditions: fluorescence 635/667, higher = more signal
[16] = test system: wheat germ agglutinin (Triticum aestivum), Alexa647-labelled; assay: Alexa647-WGA lectin binding to printed small molecules – biochemical, small-molecule microarray, 635/667 nm fluorescence, artefact control for SMM control-protein annotation, profiling panel (AID 1140); conditions: WGA-A647 binding, 635 nm fluorescence, higher = more signal;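 also: score merges 667 nm feature emission with signal to noise over triplicate slides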
[17] = target: Luciferin 4-monooxygenase (Photinus pyralis) (UniProt P08659); assay: inhibition of purified Photinus pyralis luciferase – biochemical, luminescence, purified enzyme, 2006 set, primary screen (AID 1141); conditions: purified firefly luciferase, SteadyGlo luminescence, 30 min; higher = more signal, called active from +8 up or from −8 down;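 also: cell-free assay with purified firefly luciferase at 100 ng per well in PBS; test concentration not given here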
Sequence of Luciferin 4-monooxygenase (Photinus pyralis) (P08659 whole entry, looked up): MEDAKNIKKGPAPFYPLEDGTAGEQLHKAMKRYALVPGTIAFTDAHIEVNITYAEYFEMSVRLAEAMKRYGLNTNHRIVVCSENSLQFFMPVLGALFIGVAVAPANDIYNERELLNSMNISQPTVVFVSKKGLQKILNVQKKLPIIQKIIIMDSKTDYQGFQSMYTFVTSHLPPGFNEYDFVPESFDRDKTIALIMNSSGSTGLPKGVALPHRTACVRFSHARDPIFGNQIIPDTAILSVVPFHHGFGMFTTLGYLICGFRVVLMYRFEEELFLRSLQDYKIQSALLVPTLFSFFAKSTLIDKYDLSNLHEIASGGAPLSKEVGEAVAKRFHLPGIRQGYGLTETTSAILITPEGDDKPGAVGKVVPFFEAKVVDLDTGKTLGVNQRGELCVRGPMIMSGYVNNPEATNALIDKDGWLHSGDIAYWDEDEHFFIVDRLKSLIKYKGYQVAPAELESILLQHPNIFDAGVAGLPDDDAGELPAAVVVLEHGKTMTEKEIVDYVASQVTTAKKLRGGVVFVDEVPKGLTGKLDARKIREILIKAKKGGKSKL

Sequence of Albumin (Bos taurus) (P02769 whole entry, looked up): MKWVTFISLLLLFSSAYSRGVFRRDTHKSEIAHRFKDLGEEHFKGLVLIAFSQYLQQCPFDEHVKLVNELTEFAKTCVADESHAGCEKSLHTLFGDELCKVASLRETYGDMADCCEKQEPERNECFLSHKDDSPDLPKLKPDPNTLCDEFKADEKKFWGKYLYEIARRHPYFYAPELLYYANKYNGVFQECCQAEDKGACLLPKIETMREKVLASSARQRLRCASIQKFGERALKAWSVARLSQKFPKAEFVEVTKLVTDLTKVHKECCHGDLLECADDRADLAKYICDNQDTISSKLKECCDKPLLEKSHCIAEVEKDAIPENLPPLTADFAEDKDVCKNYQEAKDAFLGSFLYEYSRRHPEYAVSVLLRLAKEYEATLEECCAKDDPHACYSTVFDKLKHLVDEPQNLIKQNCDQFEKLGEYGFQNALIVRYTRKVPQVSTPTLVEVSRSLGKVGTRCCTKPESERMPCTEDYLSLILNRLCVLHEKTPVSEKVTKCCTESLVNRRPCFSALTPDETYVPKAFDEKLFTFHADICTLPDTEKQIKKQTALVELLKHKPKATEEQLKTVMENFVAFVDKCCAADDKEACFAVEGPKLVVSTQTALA
Sequence of Focal adhesion kinase 1 (Homo sapiens) (Q05397 whole entry, looked up): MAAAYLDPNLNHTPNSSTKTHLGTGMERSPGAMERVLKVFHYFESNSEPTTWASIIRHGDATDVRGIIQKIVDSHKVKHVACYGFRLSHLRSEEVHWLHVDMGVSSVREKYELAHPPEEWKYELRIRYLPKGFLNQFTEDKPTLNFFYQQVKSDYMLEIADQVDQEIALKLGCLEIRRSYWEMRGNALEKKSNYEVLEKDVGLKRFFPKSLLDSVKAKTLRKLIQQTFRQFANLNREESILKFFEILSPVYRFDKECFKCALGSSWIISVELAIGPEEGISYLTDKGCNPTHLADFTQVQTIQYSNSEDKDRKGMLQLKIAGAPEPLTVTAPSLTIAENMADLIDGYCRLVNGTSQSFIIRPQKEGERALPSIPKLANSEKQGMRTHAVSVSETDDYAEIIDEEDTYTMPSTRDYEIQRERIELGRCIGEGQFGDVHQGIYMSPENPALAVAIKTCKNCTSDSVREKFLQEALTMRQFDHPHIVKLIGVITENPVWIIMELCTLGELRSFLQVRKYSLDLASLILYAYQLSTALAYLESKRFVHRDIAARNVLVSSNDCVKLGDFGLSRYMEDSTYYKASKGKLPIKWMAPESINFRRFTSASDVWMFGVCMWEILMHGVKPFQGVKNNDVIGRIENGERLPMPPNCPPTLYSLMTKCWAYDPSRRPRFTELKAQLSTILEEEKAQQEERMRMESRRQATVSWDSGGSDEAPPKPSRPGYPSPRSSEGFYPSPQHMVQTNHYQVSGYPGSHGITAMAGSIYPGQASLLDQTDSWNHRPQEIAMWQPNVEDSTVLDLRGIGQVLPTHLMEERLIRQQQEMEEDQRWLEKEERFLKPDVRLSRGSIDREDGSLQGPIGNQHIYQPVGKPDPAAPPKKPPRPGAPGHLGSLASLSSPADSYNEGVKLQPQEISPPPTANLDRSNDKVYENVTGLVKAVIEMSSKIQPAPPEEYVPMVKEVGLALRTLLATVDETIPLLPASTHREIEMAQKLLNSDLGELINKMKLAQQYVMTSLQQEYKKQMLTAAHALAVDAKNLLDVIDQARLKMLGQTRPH
Sequence of Follistatin (Homo sapiens) (P19883 whole entry, looked up): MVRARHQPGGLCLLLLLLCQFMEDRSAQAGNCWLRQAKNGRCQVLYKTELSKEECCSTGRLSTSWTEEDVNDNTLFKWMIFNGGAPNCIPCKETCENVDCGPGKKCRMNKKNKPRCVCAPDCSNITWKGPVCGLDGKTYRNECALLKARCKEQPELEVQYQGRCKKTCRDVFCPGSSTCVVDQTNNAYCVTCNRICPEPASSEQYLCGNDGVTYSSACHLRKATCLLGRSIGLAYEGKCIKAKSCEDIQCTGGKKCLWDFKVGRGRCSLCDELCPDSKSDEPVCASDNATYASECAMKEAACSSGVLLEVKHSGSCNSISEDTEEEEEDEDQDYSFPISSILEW
Sequence of Concanavalin-A (Canavalia ensiformis) (P02866 whole entry, looked up): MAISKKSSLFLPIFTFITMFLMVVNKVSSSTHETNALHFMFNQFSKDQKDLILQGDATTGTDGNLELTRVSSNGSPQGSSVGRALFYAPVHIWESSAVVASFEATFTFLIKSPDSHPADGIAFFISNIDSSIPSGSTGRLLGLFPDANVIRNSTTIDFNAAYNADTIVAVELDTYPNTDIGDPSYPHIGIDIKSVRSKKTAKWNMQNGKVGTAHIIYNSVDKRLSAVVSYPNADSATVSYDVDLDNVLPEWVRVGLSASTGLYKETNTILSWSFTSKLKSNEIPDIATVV
Sequence of Fibroblast growth factor 2 (Homo sapiens) (P09038 whole entry, looked up): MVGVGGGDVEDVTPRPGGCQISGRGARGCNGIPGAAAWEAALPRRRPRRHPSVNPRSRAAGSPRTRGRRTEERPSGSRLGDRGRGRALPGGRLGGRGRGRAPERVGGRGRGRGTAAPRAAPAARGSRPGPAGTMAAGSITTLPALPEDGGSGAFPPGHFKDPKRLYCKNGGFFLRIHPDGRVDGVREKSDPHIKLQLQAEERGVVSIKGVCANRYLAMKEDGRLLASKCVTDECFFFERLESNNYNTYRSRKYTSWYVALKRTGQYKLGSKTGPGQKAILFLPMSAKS

## Cc1cc(C)c(C(O)C2C=CC3C(=O)N(c4ccccc4)C(=O)C3N2Nc2ccc(C(C)C)cc2)c(C)c1 (stereo not given)
Albumin (Bos taurus)
  composite z-score: 0.585
[1]
  composite Z-score: 0.904 (inactive)
[2]
  composite z-score: 0.331
[3]
  composite z-score: 0.0557
[4]
  composite z-score: 0.712
[5]
  composite z-score: 2.78
[6]
  composite z-score: 0.8
Sam68 (KHDRBS1)
  composite z-score: 1.29
[7]
  composite z-score: -0.545
[8]
  composite z-score: 1.18
[9]
  composite z-score: 1.11
[10]
  composite z-score: 1.26
[11]
  composite z-score: 1.22
[12]
  composite z-score: 1.02
[13]
  composite z-score: 0.811
[14]
  composite z-score: 0.375
[15]
  z-score: 0.178
Lefty1
  composite z-score: -0.138
[16]
  composite z-score: 1.39
[17]
  z-score: -0.197 (inactive)

## [N-]=[N+]=Nc1ccccc1[C@H]1OC(c2ccc(OCCCO)cc2)=N[C@@]1(Cc1ccccc1)C(=O)N1CCCCC1
Albumin (Bos taurus)
  composite z-score: 0.899
[1]
  composite Z-score: 0.498 (inactive)
[2]
  composite z-score: 0.369
[3]
  composite z-score: 0.208
[4]
  composite z-score: 0.38
[5]
  composite z-score: 2.36
[6]
  composite z-score: 0.19
Sam68 (KHDRBS1)
  composite z-score: 1.13
[7]
  composite z-score: 0.618
[8]
  composite z-score: 1.19
[9]
  composite z-score: 1.55
[10]
  composite z-score: 1.2
[11]
  composite z-score: 0.724
[12]
  composite z-score: 0.963
[13]
  composite z-score: 1.45
[14]
  composite z-score: 1.67
[15]
  z-score: -1.43
Lefty1
  composite z-score: 0.0229
[16]
  composite z-score: 0.945
[17]
  z-score: -6.62 (inactive)

## O=C(NCC(F)(F)F)[C@@H]1c2ccccc2C(=O)N(Cc2ccccc2C(F)(F)F)[C@H]1c1ccc(CO)cc1
Albumin (Bos taurus)
  composite z-score: 0.0104
[1]
  composite Z-score: 1.89 (inactive)
[2]
  composite z-score: -0.0824
[3]
  composite z-score: 0.0667
[4]
  composite z-score: 0.758
[5]
  composite z-score: 0.891
[6]
  composite z-score: 0.234
Sam68 (KHDRBS1)
  composite z-score: 0.163
[7]
  composite z-score: -0.572
[8]
  composite z-score: -0.104
[9]
  composite z-score: 0.219
[10]
  composite z-score: -0.479
[11]
  composite z-score: -0.335
[12]
  composite z-score: -1.14
[13]
  composite z-score: 0.706
[14]
  composite z-score: 0.548
[15]
  z-score: 0.0955
Lefty1
  composite z-score: -0.569
[16]
  composite z-score: -0.885
[17]
  z-score: 0.461 (inactive)

## C=CC1c2cc(O)c(OC)cc2CCN1Cc1cc2c(cc1Br)OCO2 (stereo not given)
Albumin (Bos taurus)
  composite z-score: -0.956
[1]
  composite Z-score: 0.577 (inactive)
[2]
  composite z-score: -0.0152
[3]
  composite z-score: -0.0891
[4]
  composite z-score: 0.823
[5]
  composite z-score: 1.99
[6]
  composite z-score: 1.25
Sam68 (KHDRBS1)
  composite z-score: 0.342
[7]
  composite z-score: 0.775
[8]
  composite z-score: 0.142
[9]
  composite z-score: 0.976
[10]
  composite z-score: -1.38
[11]
  composite z-score: -0.0181
[12]
  composite z-score: -0.851
[13]
  composite z-score: 1.27
[14]
  composite z-score: -0.0941
[15]
  z-score: -1.54
Lefty1
  composite z-score: 0.504
[16]
  composite z-score: -0.623
[17]
  z-score: 0.0715 (inactive)

## O=C1O[C@@H](c2ccccc2)[C@@H](c2ccccc2)N2[C@@H](c3ccc(O)cc3)[C@]3(C(=O)Nc4ccc(C#CC5=CCCCC5)cc43)[C@@H](C(=O)NC[C@H](O)c3ccccc3)[C@H]12
Albumin (Bos taurus)
  composite z-score: 0.375
[1]
  composite Z-score: 0.486 (inactive)
[2]
  composite z-score: 0.274
[3]
  composite z-score: 0.0556
[4]
  composite z-score: 0.401
[5]
  composite z-score: 2.1
[6]
  composite z-score: 0.553
Sam68 (KHDRBS1)
  composite z-score: 1.31
[7]
  composite z-score: 1.13
[8]
  composite z-score: 1.05
[9]
  composite z-score: 0.219
[10]
  composite z-score: 1.19
[11]
  composite z-score: 0.134
[12]
  composite z-score: 0.925
[13]
  composite z-score: 1.45
[14]
  composite z-score: 1.69
[15]
  z-score: -0.945
Lefty1
  composite z-score: 0.907
[16]
  composite z-score: 1
[17]
  z-score: -1.38 (inactive)

## C#CCN([C@@H](Cc1ccc(O)cc1)C(=O)OC)[C@@H](/C=C/C1CC1)[C@H](O)Cc1ccccc1
Albumin (Bos taurus)
  composite z-score: -0.865
[1]
  composite Z-score: -0.0582 (inactive)
[2]
  composite z-score: -0.0567
[3]
  composite z-score: -0.172
[4]
  composite z-score: -0.303
[5]
  composite z-score: 0.071
[6]
  composite z-score: 0.0995
Sam68 (KHDRBS1)
  composite z-score: -0.0361
[7]
  composite z-score: 0.523
[8]
  composite z-score: -0.58
[9]
  composite z-score: 0.241
[10]
  composite z-score: -0.968
[11]
  composite z-score: -0.0524
[12]
  composite z-score: -0.519
[13]
  composite z-score: 0.814
[14]
  composite z-score: -0.0354
[15]
  z-score: -1.6
Lefty1
  composite z-score: 0.618
[16]
  composite z-score: -0.55
[17]
  z-score: -0.0396 (inactive)

## CCCNC(=O)[C@@H]1c2ccccc2C(=O)N(C(C)C)[C@H]1c1ccc(CO)cc1
Albumin (Bos taurus)
  composite z-score: -0.342
[1]
  composite Z-score: 0.251 (inactive)
[2]
  composite z-score: -0.0728
[3]
  composite z-score: -0.0567
[4]
  composite z-score: 0.322
[5]
  composite z-score: 0.113
[6]
  composite z-score: 0.784
Sam68 (KHDRBS1)
  composite z-score: 0.437
[7]
  composite z-score: -0.605
[8]
  composite z-score: 0.208
[9]
  composite z-score: 3
[10]
  composite z-score: -0.645
[11]
  composite z-score: -0.19
[12]
  composite z-score: -0.29
[13]
  composite z-score: -0.577
[14]
  composite z-score: -0.517
[15]
  z-score: 1.39
Lefty1
  composite z-score: -0.371
[16]
  composite z-score: -0.03
[17]
  z-score: 0.407 (inactive)

## COc1ccc(C(O)C2C=CC3C(=O)N(c4ccccc4)C(=O)C3N2Nc2ccc([N+](=O)[O-])cc2)cc1 (stereo not given)
Albumin (Bos taurus)
  composite z-score: 0.968
[1]
  composite Z-score: 1.19 (inactive)
[2]
  composite z-score: 0.84
[3]
  composite z-score: 0.495
[4]
  composite z-score: 0.637
[5]
  composite z-score: 2.86
[6]
  composite z-score: 0.64
Sam68 (KHDRBS1)
  composite z-score: 1.31
[7]
  composite z-score: -0.936
[8]
  composite z-score: 0.989
[9]
  composite z-score: 2.11
[10]
  composite z-score: 1.24
[11]
  composite z-score: 0.961
[12]
  composite z-score: 1.01
[13]
  composite z-score: 0.848
[14]
  composite z-score: -0.246
[15]
  z-score: 0.103
Lefty1
  composite z-score: -0.344
[16]
  composite z-score: 1.14
[17]
  z-score: 0.732 (inactive)

## C=CCC(OC(C)=O)[C@@H]1[C@@H](N(Cc2ccc(-c3cccc(C(F)(F)F)c3)o2)C(=O)c2ccc(-c3ccccc3)cc2)c2cc(OCCCO)ccc2N1C(=O)c1ccc2ccccc2n1 (stereo not given in full)
Albumin (Bos taurus)
  composite z-score: -0.267
[1]
  composite Z-score: -0.219 (inactive)
[2]
  composite z-score: -0.0077
[3]
  composite z-score: 0.357
[4]
  composite z-score: -0.232
[5]
  composite z-score: 0.266
[6]
  composite z-score: -0.154
Sam68 (KHDRBS1)
  composite z-score: -0.734
[7]
  composite z-score: 0.198
[8]
  composite z-score: -0.458
[9]
  composite z-score: 0.445
[10]
  composite z-score: -0.507
[11]
  composite z-score: 0.0509
[12]
  composite z-score: 0.401
[13]
  composite z-score: 0.772
[14]
  composite z-score: -0.0036
[15]
  z-score: 0.404
Lefty1
  composite z-score: 0.149
[16]
  composite z-score: -0.0763
[17]
  z-score: 0.141 (inactive)
